Test results published in publication PMC7862700, “An all-to-all approach to the identification of sequence-specific readers for epigenetic DNA modifications on cytosine”.

Tests used:
Test in all cases: DAPPL (digital affinity profiling via proximity ligation, sequencing); 10 mM Tris-HCl pH 7.5, 50 mM NaCl, 1 mM DTT, 4% glycerol, room temperature, 30 min; GST-TFs on glutathione beads, 16-mer random dsDNA library, 0.1% formaldehyde crosslink after washing; high values mean tight binding
Settings in all cases: protein: recombinant; tags: N-terminal GST; dsDNA, one strand shown
EHF = biological target: T1, EHF (Homo sapiens, UniProt Q9NZC4 1-300)
T1 sequence: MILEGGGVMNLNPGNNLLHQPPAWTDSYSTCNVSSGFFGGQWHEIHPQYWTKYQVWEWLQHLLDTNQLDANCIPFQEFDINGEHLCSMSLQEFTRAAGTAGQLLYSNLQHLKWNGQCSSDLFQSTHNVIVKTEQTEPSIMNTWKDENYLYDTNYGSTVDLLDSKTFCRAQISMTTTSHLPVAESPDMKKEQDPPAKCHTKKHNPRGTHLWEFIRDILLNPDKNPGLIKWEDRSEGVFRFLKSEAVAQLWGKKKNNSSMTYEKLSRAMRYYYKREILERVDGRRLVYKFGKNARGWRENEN
Summary of the method: (§1)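 Binding signal is each hexamer's read frequency for a factor divided by its frequency in the tag-only sample. The factors were GST-fused human transcription factors from yeast, captured on glutathione beads, DNA-barcoded and pooled with that sample. Pools were incubated with 200 nmole of a random double-stranded 16-mer DNA library in Tris/NaCl/DTT/glycerol buffer at room temperature for 30 min, then washed, crosslinked with 0.1% formaldehyde, proximity-ligated with BsaI/T4 ligase (1 h, 37 °C), PCR-amplified and sequenced on an Illumina NextSeq500.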

ETV5 = ETV5 (Homo sapiens, UniProt P41161 1-510)
Sequence of ETV5 (P41161 whole entry): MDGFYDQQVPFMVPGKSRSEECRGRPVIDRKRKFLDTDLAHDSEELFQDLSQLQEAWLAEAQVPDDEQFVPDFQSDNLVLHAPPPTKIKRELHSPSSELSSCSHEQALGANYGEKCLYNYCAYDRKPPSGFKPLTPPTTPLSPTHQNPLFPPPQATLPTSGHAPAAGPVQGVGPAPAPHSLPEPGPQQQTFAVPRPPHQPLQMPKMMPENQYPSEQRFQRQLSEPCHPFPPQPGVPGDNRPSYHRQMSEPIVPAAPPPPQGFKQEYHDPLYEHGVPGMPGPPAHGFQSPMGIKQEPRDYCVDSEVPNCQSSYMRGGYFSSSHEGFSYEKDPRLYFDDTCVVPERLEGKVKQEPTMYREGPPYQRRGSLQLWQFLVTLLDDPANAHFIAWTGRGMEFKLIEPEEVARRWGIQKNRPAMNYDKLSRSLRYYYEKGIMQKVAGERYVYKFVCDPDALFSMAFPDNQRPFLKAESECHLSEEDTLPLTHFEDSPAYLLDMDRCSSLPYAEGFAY
Summary of the method: as §1

ETV2 = biological target: T2, ETV2 (Homo sapiens, UniProt O00321 1-342)
T2 sequence: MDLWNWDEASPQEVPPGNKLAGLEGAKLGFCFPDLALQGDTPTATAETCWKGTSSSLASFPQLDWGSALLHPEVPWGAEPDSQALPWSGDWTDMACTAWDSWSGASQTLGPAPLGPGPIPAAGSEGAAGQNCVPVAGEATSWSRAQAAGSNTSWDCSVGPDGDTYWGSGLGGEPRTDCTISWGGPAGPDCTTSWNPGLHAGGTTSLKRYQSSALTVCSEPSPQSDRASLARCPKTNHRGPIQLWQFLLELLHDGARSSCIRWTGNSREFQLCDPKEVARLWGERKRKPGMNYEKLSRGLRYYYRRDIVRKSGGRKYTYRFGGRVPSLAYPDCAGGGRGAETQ
Summary of the method: as §1

ELF3 = biological target: T3, ELF3 (Homo sapiens, UniProt P78545 1-371)
T3 sequence: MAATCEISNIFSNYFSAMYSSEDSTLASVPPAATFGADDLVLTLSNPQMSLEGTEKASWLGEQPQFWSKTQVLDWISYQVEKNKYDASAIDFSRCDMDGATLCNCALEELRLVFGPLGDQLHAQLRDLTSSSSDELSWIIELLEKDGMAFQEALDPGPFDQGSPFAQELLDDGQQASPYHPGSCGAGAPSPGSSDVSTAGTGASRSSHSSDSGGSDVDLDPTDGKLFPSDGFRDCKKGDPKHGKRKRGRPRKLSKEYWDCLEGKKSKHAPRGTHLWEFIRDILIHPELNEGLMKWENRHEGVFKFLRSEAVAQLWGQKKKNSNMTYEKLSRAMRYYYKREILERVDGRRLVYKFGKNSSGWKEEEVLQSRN
Summary of the method: as §1

ERF = biological target: T4, ERF (Homo sapiens, UniProt P50548 1-548)
T4 sequence: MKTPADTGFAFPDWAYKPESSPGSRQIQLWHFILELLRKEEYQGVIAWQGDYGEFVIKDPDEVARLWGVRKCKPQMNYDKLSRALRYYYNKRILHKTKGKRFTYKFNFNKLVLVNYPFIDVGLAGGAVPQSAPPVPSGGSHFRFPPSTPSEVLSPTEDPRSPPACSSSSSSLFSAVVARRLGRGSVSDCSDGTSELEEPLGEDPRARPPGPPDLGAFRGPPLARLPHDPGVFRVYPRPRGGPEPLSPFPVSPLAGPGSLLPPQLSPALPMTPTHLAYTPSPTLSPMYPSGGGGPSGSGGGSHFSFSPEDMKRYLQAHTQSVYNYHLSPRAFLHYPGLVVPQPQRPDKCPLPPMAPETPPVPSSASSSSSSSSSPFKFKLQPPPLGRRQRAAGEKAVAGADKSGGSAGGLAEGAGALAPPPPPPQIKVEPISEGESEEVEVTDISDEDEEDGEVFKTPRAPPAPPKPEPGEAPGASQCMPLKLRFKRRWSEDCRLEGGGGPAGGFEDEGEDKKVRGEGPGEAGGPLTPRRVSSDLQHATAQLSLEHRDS
Summary of the method: as §1

ETS2 = biological target: T5, ETS2 (Homo sapiens, UniProt P15036 1-469)
T5 sequence: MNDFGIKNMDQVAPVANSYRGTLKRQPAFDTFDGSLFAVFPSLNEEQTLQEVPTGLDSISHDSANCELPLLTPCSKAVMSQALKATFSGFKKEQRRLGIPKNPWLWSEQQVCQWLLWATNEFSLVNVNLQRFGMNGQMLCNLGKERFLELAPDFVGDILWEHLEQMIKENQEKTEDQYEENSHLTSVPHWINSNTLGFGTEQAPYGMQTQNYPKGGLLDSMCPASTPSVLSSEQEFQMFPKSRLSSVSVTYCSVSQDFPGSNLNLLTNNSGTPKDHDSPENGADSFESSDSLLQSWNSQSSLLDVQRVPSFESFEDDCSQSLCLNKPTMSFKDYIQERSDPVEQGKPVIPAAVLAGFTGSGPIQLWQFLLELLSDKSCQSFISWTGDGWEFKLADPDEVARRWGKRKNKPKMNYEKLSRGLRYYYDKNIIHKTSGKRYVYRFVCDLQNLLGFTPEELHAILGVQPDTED
Summary of the method: as §1

ETV7 = biological target: T6, ETV7 (Homo sapiens, UniProt Q9Y603 1-341)
T6 sequence: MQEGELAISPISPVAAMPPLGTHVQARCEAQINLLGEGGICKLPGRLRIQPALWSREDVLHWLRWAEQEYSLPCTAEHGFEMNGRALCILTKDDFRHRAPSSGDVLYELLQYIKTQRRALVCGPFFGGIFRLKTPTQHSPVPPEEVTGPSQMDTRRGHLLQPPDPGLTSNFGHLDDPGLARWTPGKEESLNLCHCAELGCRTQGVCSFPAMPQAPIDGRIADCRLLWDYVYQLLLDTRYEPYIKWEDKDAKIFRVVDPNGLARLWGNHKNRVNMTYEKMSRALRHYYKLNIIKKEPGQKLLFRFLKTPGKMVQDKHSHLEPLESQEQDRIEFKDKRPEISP
Summary of the method: as §1

ELK1 = biological target: T7, ELK1 (Homo sapiens, UniProt P19419 1-428)
T7 sequence: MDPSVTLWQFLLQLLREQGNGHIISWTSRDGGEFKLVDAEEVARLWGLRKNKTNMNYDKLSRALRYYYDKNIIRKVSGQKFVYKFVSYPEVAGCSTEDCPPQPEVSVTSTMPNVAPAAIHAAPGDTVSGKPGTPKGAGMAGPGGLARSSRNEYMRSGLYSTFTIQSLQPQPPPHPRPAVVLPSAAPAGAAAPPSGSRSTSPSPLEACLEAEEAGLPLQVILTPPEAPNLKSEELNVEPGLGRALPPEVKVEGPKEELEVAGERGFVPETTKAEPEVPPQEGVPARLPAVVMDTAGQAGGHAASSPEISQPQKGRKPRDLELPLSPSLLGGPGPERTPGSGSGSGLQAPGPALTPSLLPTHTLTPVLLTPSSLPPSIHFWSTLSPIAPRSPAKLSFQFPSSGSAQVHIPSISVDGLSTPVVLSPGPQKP
Summary of the method: as §1

GABPA = biological target: T8, GABPA (Homo sapiens, UniProt Q06546 1-454)
T8 sequence: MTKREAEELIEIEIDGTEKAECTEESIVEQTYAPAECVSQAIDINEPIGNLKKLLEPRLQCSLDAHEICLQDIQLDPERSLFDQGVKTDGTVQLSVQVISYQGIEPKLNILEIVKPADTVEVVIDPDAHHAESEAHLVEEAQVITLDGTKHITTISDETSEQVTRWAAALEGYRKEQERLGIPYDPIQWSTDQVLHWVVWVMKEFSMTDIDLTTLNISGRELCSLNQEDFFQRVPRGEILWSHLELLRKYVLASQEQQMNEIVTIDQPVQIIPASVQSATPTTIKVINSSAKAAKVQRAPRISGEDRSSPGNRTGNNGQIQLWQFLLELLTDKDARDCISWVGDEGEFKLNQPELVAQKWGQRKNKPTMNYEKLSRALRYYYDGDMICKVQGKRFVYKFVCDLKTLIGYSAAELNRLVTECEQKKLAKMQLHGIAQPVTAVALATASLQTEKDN
Summary of the method: as §1

ERG = biological target: T9, ERG (Homo sapiens, UniProt P11308 1-479)
T9 sequence: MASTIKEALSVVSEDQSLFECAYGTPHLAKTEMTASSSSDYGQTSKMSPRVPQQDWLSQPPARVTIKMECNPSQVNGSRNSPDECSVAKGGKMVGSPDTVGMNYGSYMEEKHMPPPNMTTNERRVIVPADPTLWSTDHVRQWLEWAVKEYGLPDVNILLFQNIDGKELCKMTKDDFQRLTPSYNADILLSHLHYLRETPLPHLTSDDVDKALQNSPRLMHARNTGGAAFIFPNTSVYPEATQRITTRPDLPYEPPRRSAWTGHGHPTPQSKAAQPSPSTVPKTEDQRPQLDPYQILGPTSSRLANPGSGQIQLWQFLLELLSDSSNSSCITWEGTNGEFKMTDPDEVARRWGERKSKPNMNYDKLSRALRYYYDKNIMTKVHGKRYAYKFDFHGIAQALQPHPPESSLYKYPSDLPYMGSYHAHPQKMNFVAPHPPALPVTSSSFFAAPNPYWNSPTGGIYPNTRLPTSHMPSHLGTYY
Summary of the method: as §1

SPIB = SPIB (Homo sapiens, UniProt Q01892 1-262)
Sequence of SPIB (Q01892 whole entry): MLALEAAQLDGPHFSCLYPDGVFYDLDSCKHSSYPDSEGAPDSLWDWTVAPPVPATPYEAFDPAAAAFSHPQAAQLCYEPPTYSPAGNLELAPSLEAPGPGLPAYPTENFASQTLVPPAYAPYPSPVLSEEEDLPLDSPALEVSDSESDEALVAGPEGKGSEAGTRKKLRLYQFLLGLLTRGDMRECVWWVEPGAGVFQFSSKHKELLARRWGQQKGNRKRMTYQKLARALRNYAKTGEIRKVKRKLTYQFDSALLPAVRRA
Summary of the method: as §1

SPDEF = biological target: T10, SPDEF (Homo sapiens, UniProt O95238 1-335)
T10 sequence: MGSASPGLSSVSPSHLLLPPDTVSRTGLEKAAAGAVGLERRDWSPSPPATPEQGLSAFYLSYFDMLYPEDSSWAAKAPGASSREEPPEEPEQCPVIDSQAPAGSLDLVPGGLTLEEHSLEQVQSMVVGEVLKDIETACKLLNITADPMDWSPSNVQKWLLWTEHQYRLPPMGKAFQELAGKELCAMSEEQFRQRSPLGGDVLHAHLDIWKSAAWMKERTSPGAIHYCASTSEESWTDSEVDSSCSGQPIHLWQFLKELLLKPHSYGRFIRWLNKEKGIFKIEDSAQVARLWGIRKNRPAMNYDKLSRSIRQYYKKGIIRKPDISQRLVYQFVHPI
Summary of the method: as §1

ETV6 = ETV6 (Homo sapiens, UniProt P41212 1-452)
Sequence of ETV6 (P41212 whole entry): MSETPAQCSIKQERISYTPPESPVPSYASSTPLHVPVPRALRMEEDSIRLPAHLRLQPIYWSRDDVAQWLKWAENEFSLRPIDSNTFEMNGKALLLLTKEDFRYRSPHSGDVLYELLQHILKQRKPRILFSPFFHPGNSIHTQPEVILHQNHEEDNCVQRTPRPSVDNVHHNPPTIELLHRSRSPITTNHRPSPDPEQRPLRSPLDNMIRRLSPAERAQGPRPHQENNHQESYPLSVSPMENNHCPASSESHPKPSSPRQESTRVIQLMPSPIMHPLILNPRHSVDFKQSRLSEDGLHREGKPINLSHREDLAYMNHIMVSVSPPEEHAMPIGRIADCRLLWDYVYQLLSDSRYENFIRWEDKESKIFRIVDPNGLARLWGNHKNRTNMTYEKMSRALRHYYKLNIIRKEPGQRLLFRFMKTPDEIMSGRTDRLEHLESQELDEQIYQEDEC
Summary of the method: as §1

Row | Sequence | binding signal (EHF) | binding signal (ETV5) | binding signal (ETV2) | binding signal (ELF3) | binding signal (ERF) | binding signal (ETS2) | binding signal (ETV7) | binding signal (ELK1) | binding signal (GABPA) | binding signal (ERG) | binding signal (SPIB) | binding signal (SPDEF) | binding signal (ETV6)
1 | CGAACG | 1 fold enrichment (6-mer frequency, TF over GST control) | 1.03 fold enrichment (6-mer frequency, TF over GST control) | 1.09 fold enrichment (6-mer frequency, TF over GST control) | 1.05 fold enrichment (6-mer frequency, TF over GST control) | 1.11 fold enrichment (6-mer frequency, TF over GST control) | 1.03 fold enrichment (6-mer frequency, TF over GST control) | 1.02 fold enrichment (6-mer frequency, TF over GST control) | – | – | – | – | – | –
2 | TGGGAA | 1.04 fold enrichment (6-mer frequency, TF over GST control) | 1.04 fold enrichment (6-mer frequency, TF over GST control) | 1.02 fold enrichment (6-mer frequency, TF over GST control) | 1.13 fold enrichment (6-mer frequency, TF over GST control) | 1.04 fold enrichment (6-mer frequency, TF over GST control) | 1.02 fold enrichment (6-mer frequency, TF over GST control) | 1.09 fold enrichment (6-mer frequency, TF over GST control) | 1.08 fold enrichment (6-mer frequency, TF over GST control) | 1.05 fold enrichment (6-mer frequency, TF over GST control) | 1.02 fold enrichment (6-mer frequency, TF over GST control) | 1.05 fold enrichment (6-mer frequency, TF over GST control) | 1.01 fold enrichment (6-mer frequency, TF over GST control) | 1.17 fold enrichment (6-mer frequency, TF over GST control)
